PubChem BioAssay (NCATS)
Results filed as inconclusive are left out. Activity calls are given as the source filed them. The call rests on the fitted dose curve; in most records, active means well fitted cell-killing curve with a large enough effect; inconclusive means small, poorly fitted or top-dose-only effect, or effect the other way; inactive means flat fitted curve, though single readings scatter.

Key:
Assay in all cases: Primary qHTS to identify gynecologic anti-cancer compounds using libraries of approved drugs and bioactive compounds (AID 1345084); further: nearly all actives have a fitted effect of over 55% in size
Conditions in all cases: Gynecologic cancer cell panel viability, ATPlite luminescence, 48 h; series mostly up to 57.5 µM
OV90 = tested on: OV90
In short: (§1)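 Measured: luminescence after ATPlite addition (15 min, RT). Exposure: 48 h, 37 C, 5% CO2.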

PA-1 = tested on: PA-1
In short: as §1

Tov-21-G = tested on: Tov-21-G
In short: as §1

Tov112D = tested on: Tov112D
In short: as §1

Measured: Potency

CCOC(=O)C(CCc1ccccc1)NC1CCCN2CCCC(C(=O)O)N2C1=O (stereo not given)
inactive: all assays above

C[C@@H]1C(=O)O[C@H]2[C@H]1CC[C@@]1(C)C(=O)C=C[C@@](C)(O)[C@H]21
inactive: all assays above

CC(C)[C@](O)(c1ccc2cc(OC(F)F)c(OC(F)F)cc2c1)c1cn[nH]n1
inactive: all assays above

C[C@@H]1[C@H]2[C@H](O[C@@H]3O[C@H](CO)[C@@H](O)[C@H](O)[C@H]3O)OC=C(C(=O)O)[C@H]2C[C@@H]1OC(=O)/C=C/c1ccc(O)cc1
inactive: all assays above

COc1ccc(OC)c(C2C(C#N)=C(N)Oc3n[nH]c(-c4ccc5ccccc5c4)c32)c1 (stereo not given)
inactive: all assays above

CC[C@@H]1[C@H]2CCCCN3C(=O)C[C@H]([C@@H]4[C@H]1OC(=O)[C@H]4C)[C@@H]23
inactive: all assays above

Nc1nc2c(nc(Sc3ccc(Cl)cc3)n2[C@@H]2O[C@@H]3COP(=O)(O)O[C@H]3[C@H]2O)c(=O)[nH]1
inactive: all assays above

COc1ccccc1Oc1c(NS(=O)(=O)c2ccc(C)cn2)nc(-c2ccncc2)nc1OC
inactive: all assays above

COc1ccc(C2(O)c3c(ccc4c3OC(C)(CCC=C(C)C)C=C4)NC(=O)C2OC)cc1 (stereo not given)
inactive: all assays above

C=C[C@@](C)(CCC=C(C)C)O[C@@H]1O[C@H](CO[C@@H]2OC[C@H](O)[C@H](O)[C@H]2O)[C@@H](O)[C@H](O)[C@H]1O
inactive: all assays above
